# Bioassay records from PubChem BioAssay.
# Most compounds without a hit are left out; they make up all but 2.8% or so of the library.
# AHR activator = activators of human aryl hydrocarbon receptor. 2.5% of 320,000 active. AHR-responsive luciferase reporter cells, luminescence. activation, % at 5 µM. P35869. AID 2796; in the data active = activation above about 47%;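 also: 0% = vehicle wells and 100% = reference agonist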
# HIF act = HIF pathway transcriptional activation. U2OS HRE-luciferase reporter, luminescence; normalized: DMSO 0%, desferrioxamine 100%. activation, % at 7.5 µM (by protocol). 0.32% of 300,000 active. AID 1910;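 active = mean activation of at least 10% of the iron chelator positive control signal, with at least half of replicates also reaching 10%; inconclusive = mean and replicate majority disagree about reaching 10%; inactive = mean and most replicates under 10%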
# Platelet DG rel = modulates dense granule release in human platelets; human platelet-rich plasma, SFLLRN dense granule ATP release, luminescence; inhibition, %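 (compounds screened at 7.5 µM in platelet-rich plasma)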; 0.22% of 300,000 active;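 active = mean replicate score, as percent of positive control, at or above 50; inconclusive = mean below 50 but at least one replicate at or above 50; inactive = mean and every replicate below 50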
# pCIP destab = lowers stability of the mouse p/CIP coactivator protein; Q05BA5; F442A p/CIP-EGFP cells, EGFP fluorescence, 16 h; decrease of EGFP signal, % at 10 µM; 0.01% of 290,000 active; AID 1984;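 active = EGFP signal decrease of at least 30% at 10 µM or well 3 SD below plate mean, unless failing retest; inactive = the rest, including hits failing retest or dose response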
# PolyA inhibitor = yeast polyadenylation inhibition; S. cerevisiae SKY197-pL101 polyadenylation reporter, beta-gal luminescence; efflux-impaired pdr1/pdr3 knockout yeast; score 100 = 6 SD above DMSO; activity score, % at 12 µM; 0.02% of 300,000 active;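 active = lowest replicate activity score at least 50, where 100 means six control SD above control mean; inconclusive = lowest score under 50 but half or more replicates reach 50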;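 also: yeast exposed to compound for 9 h at 30 °C; higher score means more reporter readthrough which indicates perturbed polyadenylation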
# An asterisk follows results filed as active; ? = inconclusive; . = not tested or not shown.
SMILES,AHR activator,HIF act,Platelet DG rel,pCIP destab,PolyA inhibitor
COC(=O)CSCc1nc2ccccc2[nH]c1=O,64*,0,8,-2,9
COCc1c(C#N)c(NCCc2ccccc2)nc(C)c1[N+](=O)[O-],78*,0,-1,-33,-23
CC(=O)c1ccc(-c2nc3c4ccccc4ccn3c2C(C)=O)o1,3,0,51*,-8,-5
Cc1nc(-c2ccc3c(c2)OCCO3)cs1,-2,1,3,3,13
COC(=O)C1=C(C)N(CCCC(=O)O)C(=O)NC1c1cccc(Cl)c1Cl (stereo unspecified),0,0,0,.,-8
CN(C)c1ccc(/C=N/NC(=O)c2sccc2-n2cccc2)cc1,72*,1,3,1,-32
COc1ccc(C(=O)O)cc1NC(=S)NC(=O)/C=C/c1ccc(C(C)C)cc1,2,-1,2,5,19
CCOC(=O)/C(=C/c1cn(C)c2ccccc12)NC(=O)c1ccccc1,49*,0,-6,3,15
O=C(NCc1ccc(Cl)cc1)C1CCCN(c2cnccn2)C1 (stereo unspecified),78*,1,-1,-10,5
O=C(O)CN1C(=O)/C(=C\c2cc(Br)ccc2OCc2ccccc2Cl)SC1=S,35,0,2,6,-15
COc1cccc(S(=O)(=O)Nc2ccc(C(=O)N3CCOCC3)cc2)c1,2,0,7,0,-5
O=C(N/N=C/c1cccc(O)c1)c1ccc2c(c1)OCCO2,-5,-1,-19,9,-6
Clc1ccc(N2COC3c4cccc5cccc(c45)C32)cc1 (stereo unspecified),60*,0,2,15,-26
Cc1ccc(NC(=O)c2cc(=O)[nH]c3ccccc23)cc1,76*,0,-1,-3,-8
CN1CCN(c2ccc(Cl)cc2NC(=O)c2nn(-c3ccccc3)c(=O)c3ccccc23)CC1,.,0,-1,-9,-8
CCOc1ccc(/C=N/NC(=O)c2cc3c(OC)cc(OC)c(OC)c3[nH]2)cc1,48*,-25,-5,-7,12
C/C(=N/N=C/c1ccc(N(C)C)cc1)c1ccccc1,4,1,56*,2,10
Cc1ccc(C(=O)Nc2cccnc2)cc1S(=O)(=O)N1CCCCC1,29,0,-11,-8,10
COc1ccccc1-c1nnc(NC(=O)OCC(C)C)s1,64*,0,6,-5,-28
COC(=O)CSc1nnc(-c2ccc(S(=O)(=O)N3CCCC3)cc2)o1,0,0,25,9,-1
COCCN1Cc2cccc(C(=O)Nc3cc(OC)ccc3OC)c2C1=O,48*,0,-5,-4,12
CCc1cc2c3c(c(=O)oc2cc1OCC(=O)OC)CCCC3,-1,-1,0,0,2
CCCCOC(=O)c1ccc(NC(=O)C(=O)NCCN(CC)CC)cc1,0,0,7,-10,2
CCOc1ccc(NC(=S)Nc2cccc3cnccc23)cc1,60*,-1,9,5,-4
O=c1c2cc(Br)ccc2nc(-c2ccc(Cl)cc2)n1O,50*,0,6,-4,-9
SMILES,AHR activator,HIF act,Platelet DG rel,pCIP destab,PolyA inhibitor
COc1cc(OC)cc(C(=O)Nc2c(F)cccc2F)c1,59*,0,-1,7,12
O=C(Nc1cnc2ccccc2c1)c1cccc(-n2cnnn2)c1,59*,2,2,-8,6
CC(C)Nc1nc(Cl)nc(NNC(=O)C(C)Oc2ccccc2)n1 (stereo unspecified),2,-1,-2,-11,5
CCCn1c(SC(C)C(=O)NCC2CCCO2)nc2cc(Cl)ccc2c1=O (stereo unspecified),6,0,3,.,-10
Cc1ccc(NC(=O)COC(=O)C(CC(C)C)N2C(=O)C3CC=CCC3C2=O)c(C)c1 (stereo unspecified),4,-1,0,-12,0
COc1ccc(S(=O)(=O)Nc2ccc3c(c2)C(=O)N([C@H](C)CO)C[C@H](C)[C@@H](CN(C)S(=O)(=O)c2c(C)noc2C)O3)cc1,-1,.,.,.,.
Oc1[nH]c2ccccc2c1/C=N/c1nccs1,53*,1,3,11,-7
O=C(O)CSc1nnc(NC(=O)c2ccc3c(c2)OCO3)s1,-9,0,2,4,0
COc1ccc2sc(-c3ccccc3OC)c(C#CC(C)(C)O)c2c1,26,.,.,.,.
COc1ccc(Nc2nc(N)c([N+](=O)[O-])c(NCCO)n2)cc1,21,0,20,-4,-4
Cc1cc(C)c(C(=O)N2CCCC(Nc3ccc(C)c(C)c3)C2)o1 (stereo unspecified),63*,0,-17,4,17
CCOC(=O)CS(=O)(=O)c1nc(-c2ccccc2)cc(C(F)(F)F)n1,-2,1,?,-12,-63
CC(C)(C)Cc1nnc(NC(=O)c2ccc3c(c2)OCO3)s1,49*,2,-7,-4,3
O=C(Nc1ccccc1)c1csc(-c2ccccc2)n1,68*,1,10,-5,-13
CCCCCNc1nc(-c2ccccc2)nc(-n2ccnc2)n1,13,-1,-1,4,-2
Nc1c2c(nc3ccc(Br)cc13)N(C1CCCCC1)CC2,52*,-3,-16,-9,-8
CC(=O)c1cccc(Nc2nc(-c3sc(N)nc3C)cs2)c1,49*,-2,11,-4,-5
O=C(NC1(Cc2ccccc2)CCN(Cc2ccc(-c3ccccc3)cc2)C1=O)c1ccccc1 (stereo unspecified),1,.,.,.,.
COc1cccc(NC(=S)N(CCCN2CCOCC2)Cc2cn(C)c3ccccc23)c1,3,351*,-22,2,-20
Cn1c2ccccc2c2cc(C(=O)NNC(=O)CCl)sc21,62*,-3,-1,-5,9
CCC(C)N(CC(=O)Nc1cccc(C)c1C)C(=O)CCl (stereo unspecified),1,-1,3,-33,-3
O=c1c2cc(Cl)ccc2nc(-c2ccc([N+](=O)[O-])cc2)n1O,0,0,-3,-4,32
CCOc1ccc2ccccc2c1C(=O)NCC(c1ccc(N(C)C)cc1)N(C)C (stereo unspecified),2,-1,-10,-7,6
Cc1occc1C(=O)NC1CCCCCC1,18,13*,-7,-10,-5
c1cc2cc(-c3c(-c4ccc5c(c4)OCO5)noc3-c3ccsc3)ccc2[nH]1,49*,4,21,3,-7
SMILES,AHR activator,HIF act,Platelet DG rel,pCIP destab,PolyA inhibitor
Cn1c(SCC(=O)NCc2ccc(F)cc2)ncc(C(=O)Nc2ccccc2)c1=O,12,1,8,.,-14
CCCC(=O)NC(c1ccc(OC)c(OC)c1)c1cc(Cl)c2cccnc2c1O (stereo unspecified),-1,0,-4,-13,-13
C[C@@H]1COC(=O)[C@@H](CC(=O)OC(C)(C)C)C/C=C\C[C@@H](CC(=O)NCCO)C(=O)N1,0,.,.,.,.
C/C(=N\Nc1nc(N)cc(Cl)n1)c1cccc(N)c1,65*,-1,12,-5,-9
CCOC(=O)c1[nH]c(=O)[nH]c1CSc1nc(C)cc(C)n1,48*,0,-1,4,5
CCCC(=O)NC(c1ccc(C(C)C)cc1)c1ccc2cccnc2c1O (stereo unspecified),8,119*,-8,-90,8
COc1ccc(N2CCN(C(=O)c3cccc(S(=O)(=O)N4CCc5ccccc54)c3)CC2)cc1,3,.,.,.,.
